Measurements taken from the supplement of paper PMC4022240.
± gives the standard deviation.

Experiments:
Assay in all cases: peptide microarray binding signal (635 nm), min-max normalized on array (fraction of array maximum); higher = stronger binding
Conditions in all cases: peptide region: H2B 7-19
[1] = target: T1, HaloTag-ATRX ADD domain (163-292)
T1 chain: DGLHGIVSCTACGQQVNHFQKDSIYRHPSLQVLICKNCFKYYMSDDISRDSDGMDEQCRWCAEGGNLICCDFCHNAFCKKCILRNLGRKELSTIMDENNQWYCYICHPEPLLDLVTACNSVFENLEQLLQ
Procedure: (§1)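 Histone 13-mer peptides were synthesized as cellulose conjugates with a C-terminal 20-atom PEG linker and printed in triplicate on nitrocellulose. The sequence given is the unmodified backbone; PTMs (Kme1/2/3, Kac, Sph/Tph, Rme/Rme2a/Rme2s, Rcit) are listed in the label and the 'peptide modifications' condition. Slides were probed at 4 °C for 1 h with biotin-labelled (HQ)5-HaloTag reader fusions (ATRX-ADD, ING2-PHD) then streptavidin-Alexa647, or with rabbit histone antibodies then anti-rabbit Alexa647. The mean 635 nm signal of the triplicate spots was scaled 0-1 between the lowest and highest values on each array.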

[2] = target: HaloTag-ING2 PHD (mouse Ing2 200-280)
Procedure: as §1

[3] = target: anti-H3K4me3 antibody ab8580
Procedure: as §1

[4] = target: anti-H3K9me3 antibody ab8898
Procedure: as §1

[5] = peptide modifications: H2BK12ac, binder concentration: 1:2,000 dilution
[6] = peptide modifications: H2BK12ac, binder concentration: 1:10,000 dilution
[7] = peptide modifications: H2BK15ac H2BK16ac, binder concentration: 1:2,000 dilution
[8] = peptide modifications: H2BK15ac H2BK16ac, binder concentration: 1:10,000 dilution
[9] = peptide modifications: H2BS14ph H2BK15ac H2BK16ac, binder concentration: 1:2,000 dilution
[10] = peptide modifications: H2BS14ph H2BK15ac H2BK16ac, binder concentration: 1:10,000 dilution
[11] = peptide modifications: H2BK11ac H2BK16ac, binder concentration: 1:2,000 dilution
[12] = peptide modifications: H2BK11ac H2BK16ac, binder concentration: 1:10,000 dilution
[13] = peptide modifications: H2BK12ac H2BK15ac H2BK16ac, binder concentration: 1:2,000 dilution
[14] = peptide modifications: H2BK12ac H2BK15ac H2BK16ac, binder concentration: 1:10,000 dilution
[15] = peptide modifications: H2BK12ac H2BS14ph H2BK16ac, binder concentration: 1:2,000 dilution
[16] = peptide modifications: H2BK12ac H2BS14ph H2BK16ac, binder concentration: 1:10,000 dilution
[17] = peptide modifications: H2BK15ac, binder concentration: 1:2,000 dilution
[18] = peptide modifications: H2BK15ac, binder concentration: 1:10,000 dilution
[19] = peptide modifications: H2BK12ac H2BK16ac, binder concentration: 1:2,000 dilution
[20] = peptide modifications: H2BK12ac H2BK16ac, binder concentration: 1:10,000 dilution
[21] = peptide modifications: H2BK11ac H2BS14ph H2BK16ac, binder concentration: 1:2,000 dilution
[22] = peptide modifications: H2BK11ac H2BS14ph H2BK16ac, binder concentration: 1:10,000 dilution
[23] = peptide modifications: H2BK11ac, binder concentration: 1:2,000 dilution
[24] = peptide modifications: H2BK11ac, binder concentration: 1:10,000 dilution

APAPKKGSKKAVT [H2B 7-19 A P A P K Kac G S K K A V T]
peptide microarray binding signal ([1]; peptide modifications: H2BK12ac, binder concentration: 50 nM): 0.00335 ± 0.0001
peptide microarray binding signal ([1]; peptide modifications: H2BK12ac, binder concentration: 500 nM): 0.0041 ± 0.00068
peptide microarray binding signal ([2]; peptide modifications: H2BK12ac, binder concentration: 10 nM): 0.00471 ± 0.00015
peptide microarray binding signal ([2]; peptide modifications: H2BK12ac, binder concentration: 100 nM): 0.00737 ± 0.00077
peptide microarray binding signal [3, 5]: 0.000208 ± 4.5e-06
peptide microarray binding signal [3, 6]: 0.000799 ± 1.7e-05
peptide microarray binding signal [4, 5]: 0.00116 ± 0.00021
peptide microarray binding signal [4, 6]: 0.00213 ± 0.00019

APAPKKGSKKAVT [H2B 7-19 A P A P K K G S Kac Kac A V T]
peptide microarray binding signal ([1]; peptide modifications: H2BK15ac H2BK16ac, binder concentration: 50 nM): 0.00539 ± 7.7e-05
peptide microarray binding signal ([1]; peptide modifications: H2BK15ac H2BK16ac, binder concentration: 500 nM): 0.00995 ± 0.00033
peptide microarray binding signal ([2]; peptide modifications: H2BK15ac H2BK16ac, binder concentration: 10 nM): 0.0115 ± 0.00069
peptide microarray binding signal ([2]; peptide modifications: H2BK15ac H2BK16ac, binder concentration: 100 nM): 0.0164 ± 0.004
peptide microarray binding signal [3, 7]: 0.00217 ± 0.0011
peptide microarray binding signal [3, 8]: 0.00131 ± 5.7e-05
peptide microarray binding signal [4, 7]: 0.00133 ± 5.4e-05
peptide microarray binding signal [4, 8]: 0.00185 ± 6.1e-05

APAPKKGSKKAVT [H2B 7-19 A P A P K K G Sph Kac Kac A V T]
peptide microarray binding signal ([1]; peptide modifications: H2BS14ph H2BK15ac H2BK16ac, binder concentration: 50 nM): 0.00307 ± 0.00018
peptide microarray binding signal ([1]; peptide modifications: H2BS14ph H2BK15ac H2BK16ac, binder concentration: 500 nM): 0.00848 ± 0.00083
peptide microarray binding signal ([2]; peptide modifications: H2BS14ph H2BK15ac H2BK16ac, binder concentration: 10 nM): 0.00525 ± 0.00091
peptide microarray binding signal ([2]; peptide modifications: H2BS14ph H2BK15ac H2BK16ac, binder concentration: 100 nM): 0.00312 ± 7.5e-05
peptide microarray binding signal [3, 9]: 0.00427 ± 0.00019
peptide microarray binding signal [3, 10]: 0.00108
peptide microarray binding signal [4, 9]: 0.000876 ± 3.2e-05
peptide microarray binding signal [4, 10]: 0.00104 ± 1.1e-05

APAPKKGSKKAVT [H2B 7-19 A P A P Kac K G S K Kac A V T]
peptide microarray binding signal ([1]; peptide modifications: H2BK11ac H2BK16ac, binder concentration: 50 nM): 0.00401 ± 5.5e-05
peptide microarray binding signal ([1]; peptide modifications: H2BK11ac H2BK16ac, binder concentration: 500 nM): 0.0108 ± 0.00051
peptide microarray binding signal ([2]; peptide modifications: H2BK11ac H2BK16ac, binder concentration: 10 nM): 0.00788 ± 0.0021
peptide microarray binding signal ([2]; peptide modifications: H2BK11ac H2BK16ac, binder concentration: 100 nM): 0.00751 ± 0.00032
peptide microarray binding signal [3, 11]: 0.00815 ± 0.00023
peptide microarray binding signal [3, 12]: 0.00108 ± 1.9e-05
peptide microarray binding signal [4, 11]: 0.00178 ± 9e-05
peptide microarray binding signal [4, 12]: 0.00133 ± 4.6e-05

APAPKKGSKKAVT [H2B 7-19 A P A P K Kac G S Kac Kac A V T]
peptide microarray binding signal ([1]; peptide modifications: H2BK12ac H2BK15ac H2BK16ac, binder concentration: 50 nM): 0.00505 ± 0.00068
peptide microarray binding signal ([1]; peptide modifications: H2BK12ac H2BK15ac H2BK16ac, binder concentration: 500 nM): 0.00719 ± 0.0027
peptide microarray binding signal ([2]; peptide modifications: H2BK12ac H2BK15ac H2BK16ac, binder concentration: 10 nM): 0.00621 ± 0.0005
peptide microarray binding signal ([2]; peptide modifications: H2BK12ac H2BK15ac H2BK16ac, binder concentration: 100 nM): 0.00631 ± 0.00038
peptide microarray binding signal [3, 13]: 0.00068 ± 9e-05
peptide microarray binding signal [3, 14]: 0.001541 ± 1.5e-05
peptide microarray binding signal [4, 13]: 0.00104 ± 4.9e-05
peptide microarray binding signal [4, 14]: 0.00133 ± 4e-05

APAPKKGSKKAVT [H2B 7-19 A P A P K Kac G Sph K Kac A V T]
peptide microarray binding signal ([1]; peptide modifications: H2BK12ac H2BS14ph H2BK16ac, binder concentration: 50 nM): 0.00194 ± 3.1e-05
peptide microarray binding signal ([1]; peptide modifications: H2BK12ac H2BS14ph H2BK16ac, binder concentration: 500 nM): 0.00229 ± 3.3e-05
peptide microarray binding signal ([2]; peptide modifications: H2BK12ac H2BS14ph H2BK16ac, binder concentration: 10 nM): 0.00358 ± 0.00017
peptide microarray binding signal ([2]; peptide modifications: H2BK12ac H2BS14ph H2BK16ac, binder concentration: 100 nM): 0.00198 ± 0.00015
peptide microarray binding signal [3, 15]: 0.000831 ± 0.00011
peptide microarray binding signal [3, 16]: 0.000628 ± 6.7e-06
peptide microarray binding signal [4, 15]: 0.000362 ± 6.3e-06
peptide microarray binding signal [4, 16]: 0.00075 ± 1.6e-05

APAPKKGSKKAVT [H2B 7-19 A P A P K K G S Kac K A V T]
peptide microarray binding signal ([1]; peptide modifications: H2BK15ac, binder concentration: 50 nM): 0.00238 ± 6.4e-05
peptide microarray binding signal ([1]; peptide modifications: H2BK15ac, binder concentration: 500 nM): 0.00448 ± 0.00011
peptide microarray binding signal ([2]; peptide modifications: H2BK15ac, binder concentration: 10 nM): 0.00561 ± 0.00014
peptide microarray binding signal ([2]; peptide modifications: H2BK15ac, binder concentration: 100 nM): 0.0039 ± 0.00027
peptide microarray binding signal [3, 17]: 0.00308 ± 0.00021
peptide microarray binding signal [3, 18]: 0.000742
peptide microarray binding signal [4, 17]: 0.0006645 ± 5.9e-06
peptide microarray binding signal [4, 18]: 0.000807

APAPKKGSKKAVT [H2B 7-19 A P A P K Kac G S K Kac A V T]
peptide microarray binding signal ([1]; peptide modifications: H2BK12ac H2BK16ac, binder concentration: 50 nM): 0.0107 ± 0.00094
peptide microarray binding signal ([1]; peptide modifications: H2BK12ac H2BK16ac, binder concentration: 500 nM): 0.00552 ± 0.0027
peptide microarray binding signal ([2]; peptide modifications: H2BK12ac H2BK16ac, binder concentration: 10 nM): 0.00734 ± 0.00071
peptide microarray binding signal ([2]; peptide modifications: H2BK12ac H2BK16ac, binder concentration: 100 nM): 0.0104 ± 0.0012
peptide microarray binding signal [3, 19]: 0.000302 ± 2.2e-05
peptide microarray binding signal [3, 20]: 0.0016 ± 0.00014
peptide microarray binding signal [4, 19]: 0.00136 ± 0.00029
peptide microarray binding signal [4, 20]: 0.00127 ± 8.9e-05

APAPKKGSKKAVT [H2B 7-19 A P A P Kac K G Sph K Kac A V T]
peptide microarray binding signal ([1]; peptide modifications: H2BK11ac H2BS14ph H2BK16ac, binder concentration: 50 nM): 0.00207 ± 8.4e-05
peptide microarray binding signal ([1]; peptide modifications: H2BK11ac H2BS14ph H2BK16ac, binder concentration: 500 nM): 0.00281 ± 2.2e-05
peptide microarray binding signal ([2]; peptide modifications: H2BK11ac H2BS14ph H2BK16ac, binder concentration: 10 nM): 0.00227 ± 3.4e-05
peptide microarray binding signal ([2]; peptide modifications: H2BK11ac H2BS14ph H2BK16ac, binder concentration: 100 nM): 0.00128 ± 1.3e-05
peptide microarray binding signal [3, 21]: 0.000396 ± 1.2e-05
peptide microarray binding signal [3, 22]: 0.000514 ± 5.5e-06
peptide microarray binding signal [4, 21]: 0.000242 ± 6.7e-06
peptide microarray binding signal [4, 22]: 0.000461 ± 8.7e-06

APAPKKGSKKAVT [H2B 7-19 A P A P Kac K G S K K A V T]
peptide microarray binding signal ([1]; peptide modifications: H2BK11ac, binder concentration: 50 nM): 0.00367 ± 0.00044
peptide microarray binding signal ([1]; peptide modifications: H2BK11ac, binder concentration: 500 nM): 0.00667 ± 0.0024
peptide microarray binding signal ([2]; peptide modifications: H2BK11ac, binder concentration: 10 nM): 0.00227 ± 7.3e-05
peptide microarray binding signal ([2]; peptide modifications: H2BK11ac, binder concentration: 100 nM): 0.00432 ± 0.00029
peptide microarray binding signal [3, 23]: 0.000264 ± 1.1e-05
peptide microarray binding signal [3, 24]: 0.000628 ± 6.7e-06
peptide microarray binding signal [4, 23]: 0.000408
peptide microarray binding signal [4, 24]: 0.000519 ± 5.6e-06
